# Assay outcomes from PubChem.
# esBAF inh = SWI/SNF esBAF complex inhibition; mouse ES cells, Bmi1-luciferase knock-in reporter, 24 h; 100% = twice the neutral-well signal; reporter increase, % at 12.5 µM; 2% of 350,000 active; AID 602393; in the data active means activation above about 40%;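 further: 0% = median of the plate's neutral control wells and 100% = double that signal; a rise in the Bmi1 reporter signal indicates esBAF inhibition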
# Wnt act = activators of Wnt/beta-catenin signaling | Wnt/beta-catenin reporter cell assay, activator, plate reader | AID 743398 | 1.2% of 300,000 active | activation, % at 9.35 µM; in the data active means activation above about 30%, passing the limit was not always enough;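 further: 0% = neutral control wells and 100% = positive control wells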
# MITF TRPM1 HTS = MITF TRPM1 promoter activation in melanoma cells; SK-MEL-5 TRPM1-promoter luciferase, 24 h; % of positive control, neutral wells = 0; activation, % at 12.5 µM; 0.75% of 300,000 active; AID 588334;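 active means mean activation of at least 80% with every replicate also reaching 80%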;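 further: 0% = neutral control wells and 100% = parthenolide positive control wells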
# FXN GAA850 act = activators of GAA850 frataxin (FXN) promoter | HEK293 lucGAA850 FXN promoter luciferase reporter, 24 h; percent of 10 µM SAHA response | activation, % at 6 µM | 0.56% of 360,000 active;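 active means activation above the average of all compounds screened plus 3 SD, cutoff fixed separately per campaign, cut at about 7.5% in these data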;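 further: 0% = DMSO wells and 100% = 10 µM SAHA wells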
# Numbers without * were called inactive; ? = inconclusive; / = no result given. Compounds with a hit are over-represented: about 2.8% of the library has one in this group of screens.
SMILES,esBAF inh,Wnt act,MITF TRPM1 HTS,FXN GAA850 act
Cc1cc(C(=O)CN2C(=O)NC(CC(C)C)C2=O)c(C)n1C1CC1 (centres undefined),43*,5,29,5
O=C(NNC(=O)c1ccc2ccccc2c1O)NC1CCCCC1,0,2,-5,1
Cc1ccc(N2C(=O)[C@@H]3Cc4ccccc4CN3C2=O)cc1,55*,14,42,0
COc1ccc(S(=O)(=O)N[C@H]2C=C[C@H](CC(=O)NCCc3ccccc3)O[C@@H]2CO)cc1,3,/,/,/
O=C(Nc1cccc(O)c1)c1cccc(S(=O)(=O)N2CCCCCC2)c1,53*,7,32,1
C=CCn1c(=O)c(C(=O)Nc2ccccc2C(=O)OCC)c(O)c2ccccc21,1,-1,-14,2
O=C(C[C@H]1CC[C@H](NC(=O)Nc2ccccc2)[C@H](CO)O1)NCc1cccc(F)c1,4,/,/,/
CCN1CCN(c2ccc(NC(=O)c3ccc4c(c3)OCO4)cc2)CC1,11,47*,35,6
C[C@@H]1CCCCO[C@H](CN(C)Cc2ccc3c(c2)OCO3)[C@H](C)CN([C@H](C)CO)C(=O)c2cc(NS(C)(=O)=O)ccc2O1,-8,/,/,/
COc1ccc(OCCOC(=O)c2cccs2)cc1,50*,1,/,1
O=C(N/N=C/c1ccc2c(c1)OCO2)c1ccc(Br)o1,/,43*,87*,6
O=C(N/N=C/c1ccccc1O)NC12CC3CC(CC(C3)C1)C2,15,19,136*,5
Clc1ccc(-c2csc(N3CCC(c4ccccc4)C3)n2)cc1 (centres undefined),2,/,74,1
COC1=C/C(=C/c2c(O)c(C#N)c3ccccn23)C=CC1=O,55*,34*,0,5
Clc1ccccc1N=C1NN=C(c2cccs2)CS1,66*,-1,46,6
COc1ccc(-c2nc(CS(=O)CC(=O)NC3CCC(C)CC3)c(C)o2)cc1OC (centres undefined),77*,12,45,4
CCCNC(=O)N1[C@@H]2CN(C(=O)c3ccccc3)c3ccccc3[C@@H]2[C@@H]1CO,2,/,/,/
CCC(=O)N(C)C[C@H]1Oc2cc(-c3cccc(OC)c3)ccc2S(=O)(=O)N([C@@H](C)CO)C[C@H]1C,-6,/,/,/
CN1CCN(C(=O)C[C@H]2CC[C@H]3[C@H](COc4ccc(NC(=O)C5CCCCC5)cc4C(=O)N3C)O2)CC1,-6,/,/,/
C[C@@H]1CN([C@@H](C)CO)C(=O)c2cc(NC(=O)c3ccncc3)ccc2O[C@@H](C)CCCCO[C@H]1CN(C)C(=O)C1CCCCC1,4,/,/,/
N#C/C(=C\c1c[nH]c2ccccc12)C(=O)NC1CCCC1,21,-1,54,4
C[C@@H]1CN([C@@H](C)CO)C(=O)c2cc(NC(=O)CCCN(C)C)ccc2O[C@H]1CN(C)C(=O)NC1CCCCC1,2,/,/,/
CC(Oc1ccc(Cl)cc1Cl)c1nc(-c2ccc(NC(=O)c3ccco3)cc2)no1 (centres undefined),50*,/,/,2
O=C(NN=C1C2CC3CC1CC(Cl)(C3)C2)c1cccs1,34,1,-1,6
CC(=O)N(C)C[C@H]1Oc2cc(C#CC3CC3)ccc2S(=O)(=O)N([C@H](C)CO)C[C@H]1C,8,/,/,/
SMILES,esBAF inh,Wnt act,MITF TRPM1 HTS,FXN GAA850 act
Cc1ccc(NC(=O)Nc2cc(C)on2)cc1,/,12,35,4
COc1ccccc1NC(=O)c1ccc2c(c1)OCO2,14,12,/,2
O=C(COC(=O)c1ccc(O)cc1O)Nc1ccc2c(c1)OCCO2,83*,-3,92*,1
COc1ccc(-c2cc(C(=O)NCc3cccs3)no2)cc1,42*,?,92*,3
COc1ccc(CNC(=O)C2CC(c3cccc([N+](=O)[O-])c3)=NO2)cc1 (centres undefined),54*,16,49,4
O=C(c1ccco1)N1CCN(c2nc3ccsc3c(=O)s2)CC1,39,5,43,4
O=C(C[C@H]1CC[C@H]2[C@@H](COC[C@@H](O)CN2C(=O)c2ccc(F)cc2)O1)NCCCN1CCOCC1,4,/,/,/
Cc1cnc(NC(=O)COc2ccccc2)s1,22,58*,/,3
O=C(CSc1nc2ncccc2[nH]1)NCc1ccccc1,10,/,-1,-1
CC1CCCC(NC(=O)COC(=O)CCC(=O)c2cccs2)C1C (centres undefined),-2,-1,-8,-1
C[C@@H]1CN([C@@H](C)CO)S(=O)(=O)c2ccc(-c3ccc(C(=O)N(C)C)cc3)cc2O[C@H]1CN(C)C(=O)C1CCCCC1,-9,/,/,/
CC(=O)c1c(C)[nH]c(C(=O)Nc2ccc(C)c(C)c2)c1C,85*,55*,/,2
c1ccc(OCc2nc(-c3cccs3)no2)cc1,58*,/,108*,4
Cc1cc(C)n2c(Br)c(CSc3nc4ccccc4s3)nc2n1,48*,/,71,4
CCOc1ccc(NC(=O)c2nsc(Cl)c2Cl)cc1,38,54*,67,8
CC(=O)c1cccc(NC(=S)NC(=O)c2cccc(C)c2)c1,/,29,109*,5
Cc1ccc(-c2nnc(-c3cccc4ccccc34)o2)cc1,54*,1,36,3
C[C@H]1CN([C@@H](C)CO)C(=O)c2cccc(NC(=O)CCCCCC(=O)Nc3ccccc3N)c2O[C@@H]1CN(C)Cc1ccc2c(c1)OCO2,8,/,/,/
O=c1[nH]cnc2cc(-c3ccccc3)sc12,42*,/,/,6
CC(Cc1ccco1)NC(=O)c1ccc(C(F)(F)F)cc1 (centres undefined),16,18,128*,5
C[C@H](CO)N1C[C@H](C)[C@@H](CN(C)Cc2ccc3c(c2)OCO3)Oc2ccc(NC(=O)Nc3ccc(F)cc3)cc2CC1=O,1,/,/,/
CNC[C@@H]1Oc2ccc(NC(=O)NC3CCCCC3)cc2CC(=O)N([C@H](C)CO)C[C@H]1C,0,/,/,/
Cc1noc(C)c1C(=O)Nc1nc(-c2cc(F)ccc2F)cs1,74*,9,30,4
COC(=O)c1ccc(-c2nc3ccc(C)cc3o2)cc1,52*,55*,-6,-1
O=C(COc1ccc(Br)cc1Cl)c1ccc[nH]1,74*,19,102*,6
Clc1ccc(-n2nnc(-c3ncc[nH]3)n2)cc1Cl,62*,5,?,2
O=C(NCc1ccccc1)c1noc2c1CCCCC2,34,/,101*,5
COc1ccc(CN2C[C@H](O)COC[C@H]3O[C@@H](CC(=O)NCc4ccccc4Cl)CC[C@@H]32)cc1,6,/,/,/
N=c1oc2cc(O)ccc2cc1C(=O)Nc1ccc(Cl)cc1,58*,47*,54,-1
O=C(/C=C/c1ccc(O)c(O)c1)OC(Cc1ccc(O)c(O)c1)C(=O)O (centres undefined),10,0,/,-1
